Reference: PubChem BioAssay (Tox21)
Inconclusive results are not listed. Where a call stands in place of a potency, no number is given. Activity calls are given as the source filed them. Calls follow the shape of the dose curve; as a rule, active = well fitted inhibition curve with a large enough effect in the signal ratio in the repeat runs (not every such curve was filed as active); inconclusive = weak or mixed curves, or effect the other way; inactive = flat fitted curve, though single readings scatter; the % refers to the signal ratio.

Experiment: cAMP Responsive Elements (CRE) small molecule antagonists, cell-based qHTS assay (AID 1963591)
Details: CRE-bla HEK293T, beta-lactamase FRET ratio; series mostly up to 92.4 µM
Source text: U.S. Tox21 Program National Center for Advancing Translational Sciences [NCATS] Division of Preclinical Innovation [DPI] U.S. Environmental Protection Agency [EPA] National Institutes of Environmental Health Sciences [NIEHS] National Toxicology Program [NTP] U.S. Food and Drug Administration [FDA] Tox21 Assay Overview: CREB (cyclic-AMP Responsive Element Binding Protein) is a cellular transcription factor. It binds to certain DNA sequences called cAMP Responsive Elements (CRE) and regulates the transcription of the genes. […] This cell line can be used to find agonists/antagonists of the cyclic AMP signaling pathway. The activation of the report gene under culture conditions can be detected by fluorescence intensity. This cell line has been used to screen the Tox21 10K compound library to […].
Tox21 Assay Protocol Summary: CRE-bla Hek 293T cells were suspended in assay medium (DMEM containing 10% dialyzed FBS, 0.1 mM NEAA, 1 mM sodium pyruvate and 25 mM HEPES) and dispensed at 2,000 cells/4 uL /well into 1536-well black wall/clear bottom plates using a Multidrop Combi (ThermoFisher Scientific, Waltham, MA) dispenser. After the assay plates were incubated at 37 C/5% CO2 for 18 hrs, 23 nL of compounds dissolved in DMSO, positive controls or DMSO only was transferred to the assay plate by a pintool workstation (Kalypsys, San Diego, CA), followed by addition of 1 […] uL of 1.25uM NKH477 (0.25 uM as final concentration) in assay medium using a Flying Reagent Dispenser (Aurora Discovery, San Diego, CA). The plates were incubated at 37 C and 5% CO2 for 3 hrs. Then 1 uL of LiveBLAzer B/G FRET substrate (Invitrogen, Carlsbad, CA) was added to each well using Bioraptr Flying Reagent Dispenser (FRD, Aurora Discovery, San Diego, CA). The plates were incubated at room temperature for 2 h.

SMILES	Potency	activity change, negative = inhibition
Clc1nc(Cl)nc(Nc2ccccc2Cl)n1	inactive	–
COP(N)(=O)SC (stereo not given)	inactive	–
CCN(CC)C(=O)SCc1ccc(Cl)cc1	inactive	–
CC[N+](=O)[O-]	inactive	–
CC12CC1(C)C(=O)N(c1cc(Cl)cc(Cl)c1)C2=O (stereo not given)	inactive	–
COc1nc(C)nc(NC(=O)NS(=O)(=O)c2ccccc2Cl)n1	inactive	–
C=CC(=O)OCC(C)C	inactive	–
C=CC(=O)OCCCCCC(C)C	inactive	–
CCOc1ccc(N)cc1	inactive	–
CNCC(O)c1ccc(O)cc1 (stereo not given)	inactive	–
c1ccc(C2CO2)cc1 (stereo not given)	inactive	–
OC[C@@H](O)[C@H]1O[C@@H]2O[C@H](C(Cl)(Cl)Cl)O[C@@H]2[C@H]1O	inactive	–
Nc1ccc2ccccc2c1	inactive	–
O=S(=O)(c1ccc(Cl)cc1)c1cc(Cl)c(Cl)cc1Cl	inactive	–
O=[N+]([O-])c1cccc2ccccc12	inactive	–
Oc1ccccc1Cl	inactive	–
C=CCSSCC=C	inactive	–
N#CCCC#N	inactive	–
CC1C=[C-]C=C1.[C-]#[O+].[C-]#[O+].[C-]#[O+].[Mn]	inactive	–
NNC(N)=S	inactive	–

SMILES	Potency	activity change, negative = inhibition
O=C(Cl)OCc1ccccc1	inactive	–
O=P(O)(O)CCCl	inactive	–
CC(C)(C)C(O)(CCc1ccc(Cl)cc1)Cn1cncn1 (stereo not given)	inactive	–
CCCCCCCCCCCCCCCCn1cc[n+](C)c1	inactive	–
C#C[C@]1(O)CC[C@H]2[C@@H]3CCC4=CC(=O)CC[C@]4(C)[C@H]3CC[C@@]21C	inactive	–
C=CC(Cl)CCl (stereo not given)	inactive	–
CCC(C)n1c(=O)[nH]c(C)c(Br)c1=O (stereo not given)	inactive	–
COP(=O)(NC(C)=O)SC (stereo not given)	inactive	–
ClC(Cl)(Cl)Br	–	0.761% [at 18.9 µM] (inactive)
O=c1ccc(=O)[nH][nH]1	inactive	–
C1CCC(NC2CCCCC2)CC1	inactive	–
CC(C)(O)C(=O)Nc1ccc([N+](=O)[O-])c(C(F)(F)F)c1	inactive	–
O=[N+]([O-])c1ccccc1	inactive	–
CCCCC1C(=O)NC(=O)N(C2CCCCC2)C1=O (stereo not given)	inactive	–
N#CC(Cl)Cl	inactive	–
CNC(C)(C)Cc1ccccc1	inactive	–
CCOC(=O)Nc1cccc(OC(=O)Nc2ccccc2)c1	inactive	–
COc1cccc(C=O)c1	inactive	–
Cc1ccc(N)cc1N	inactive	–
CCCCOC(=O)COC(=O)c1ccccc1C(=O)OCCCC	inactive	–
